Source: PubChem (National Center for Advancing Translational Sciences (NCATS))
CCT modulator = High-Throughput Screening for Modulators of Cytosolic Chaperonin Activity; purified chaperonin ATPase assay, HTRF ADP detection, 30 min; activity change, % (test concentration not listed), hits read low; 360,000 tested, 0.3% active; AID 651819, 2012; in the data active = activity change below about -30%
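First, chaperonin was dispensed at 40 nM or 20 nM final depending on batch activity. Next, compounds were pinned at 76 uM and ATP added at 10 uM. After 30 min at 37 °C, ADP detection reagents ran 30 min at ambient temperature.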
PLK1 PBD inh = qHTS for Inhibitors of PLK1-PDB (polo-like kinase 1 - polo-box domain): Primary Screen | 360,000 tested, 2.8% active | Serine/threonine-protein kinase PLK1 (Homo sapiens), P53350 | Potency, µM, for the others: max response, negative = inhibition, hits mostly inhibitors | Plk1 PBD binding of FITC phosphopeptide, fluorescence polarization; note: potency is the fitted concentration of half-maximal effect; series mostly up to about 57 µM; nearly all actives have a fitted effect of over 65% in size
Sfp PPTase inh = qHTS Assay for Inhibitors of Bacillus subtilis Sfp phosphopantetheinyl transferase (PPTase); 4'-phosphopantetheinyl transferase ffp (Bacillus subtilis), Q9F4F7; Biochemical Sfp PPTase activity, qHTS; Potency, µM, for the others: largest response in the series, negative = inhibition, usual class: inhibitors; 310,000 tested, 3.5% active; AID 1490, 2009;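 note: the enzyme is Sfp with the accession as filed and its product quenches rhodamine fluorescence; potency is the fitted concentration of half-maximal effect; 0% = enzyme reaction without inhibitor and -100% = no enzyme wells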
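With Hepes-Na pH 7.6 buffer containing 10 mM MgCl2, Sfp (15 nM) modified BHQ-2-YbbR (12.5 uM) using rhodamine-CoA (5 uM). Two reads 30 minutes apart at 525/598 nm yielded each well's rate.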
G9a block = qHTS Assay for Inhibitors of Histone Lysine Methyltransferase G9a. G9a H3K9 monomethylation, AlphaScreen, 2 h. 350,000 tested, 8.8% active. Potency, µM (titrated, usually from 102 µM), without a hit: top-dose activity, negative = inhibition, most hits filed as inhibitors. Histone-lysine N-methyltransferase EHMT2 (Homo sapiens), Q96KQ7. AID 504332, 2011; note: potency is the fitted concentration of half-maximal effect; nearly all actives have a fitted effect of over 75% in size
Target sequence (Q96KQ7 913-1193 limits assumed): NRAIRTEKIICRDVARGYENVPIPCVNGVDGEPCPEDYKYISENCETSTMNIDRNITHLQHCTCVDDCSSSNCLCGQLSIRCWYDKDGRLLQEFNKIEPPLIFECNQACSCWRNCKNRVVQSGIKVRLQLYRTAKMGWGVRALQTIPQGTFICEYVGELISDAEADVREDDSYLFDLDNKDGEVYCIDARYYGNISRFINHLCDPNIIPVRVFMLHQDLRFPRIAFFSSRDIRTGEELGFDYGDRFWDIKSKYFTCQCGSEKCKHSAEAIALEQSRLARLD
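Chemiluminescent proximity detection of H3K9 monomethylation, read after 10 min bead incubation in the dark. Reaction: 20 nM G9a, 500 nM biotin-H3K9 peptide, 20 uM SAM cofactor, 2 h, room temperature, following 15 min enzyme-compound preincubation.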
VDR inh = Inhibitors of the vitamin D receptor (VDR): qHTS; VDR-SRC2-3 peptide fluorescence polarization, 2 h; Vitamin D3 receptor (Homo sapiens), P11473; AID 504847, 2011; Potency, µM, for inactives: max response, negative = inhibition, actives largely listed as inhibitors; 400,000 tested, 0.93% active; note: potency is the fitted concentration of half-maximal effect
Target sequence (P11473 whole entry, looked up): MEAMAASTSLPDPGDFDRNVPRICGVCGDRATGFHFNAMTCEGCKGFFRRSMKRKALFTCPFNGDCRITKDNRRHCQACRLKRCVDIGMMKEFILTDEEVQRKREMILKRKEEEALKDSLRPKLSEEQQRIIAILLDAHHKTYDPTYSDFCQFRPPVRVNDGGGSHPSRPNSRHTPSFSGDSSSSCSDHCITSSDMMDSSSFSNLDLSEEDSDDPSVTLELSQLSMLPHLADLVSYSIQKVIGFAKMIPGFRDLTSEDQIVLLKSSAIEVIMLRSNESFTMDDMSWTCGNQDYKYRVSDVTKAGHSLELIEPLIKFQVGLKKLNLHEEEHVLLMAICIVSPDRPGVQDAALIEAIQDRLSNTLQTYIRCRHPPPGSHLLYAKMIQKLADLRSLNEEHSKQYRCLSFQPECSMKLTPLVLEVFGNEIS
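After 23 nl compound addition and a short centrifugation, plates sat for 2 hours at ambient temperature; polarization of fluorescence then indicated loss of VDR binding to peptide SRC2-3.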
MmCpn inh = Inhibitors of TCP-1 ring complex (TRiC) of Methanococcus maripaludis (MmCpn): qHTS; Chaperonin Mm-Cpn (Methanococcus maripaludis); purified Mm-Cpn ATPase, ADP Transcreener TR-FRET; Potency, µM (titrated, usually from 76.9 µM), inactives show at the highest dose activity, negative = inhibition, usual class: inhibitors; 330,000 tested, 0.031% active; note: potency is the fitted concentration of half-maximal effect; nearly all actives have a fitted effect of over 80% in size
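ATP (10 uM final) was added to archaeal chaperonin (25 nM final) after 10 min exposure to test compound at 37°C; after 30 min further incubation, ADP was detected by competitive TR-FRET.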
Active calls of the source: *; u = inconclusive; x = no result shown; [ ] = dose if it differs, or a comment. A selection: hits, their analogues and other compounds. The true share with any hit is near 10%. Unless noted, calls come from the whole dose curve; as a rule, active = well fitted curve in the direction sought with a large enough effect; inconclusive = small, poorly fitted or top-dose-only effect, or another doubt; inactive = no such curve, though single readings can be large; an effect the other way counts as inactive or inconclusive. Unless noted, % is set by controls: 0 for no effect and ±100 for the full control effect.

SMILES	CCT modulator	PLK1 PBD inh	Sfp PPTase inh	G9a block	VDR inh	MmCpn inh
CCc1nn(CC(=O)N2CCC(C)CC2)c(=O)c2cc3occc3n12	x	x	x	16%[59 µM]	13%	x
Cc1ccc(S(=O)(=O)N2CCN(C)CC2)c(C)c1	0	0%	15%	-6%	-4%	0%
COc1ccc(C)cc1NC(=O)C1CCN(S(=O)(=O)c2ccc3[nH]c(=O)oc3c2)CC1	x	x	x	-1%[59 µM]	0%	x
CN(C)c1ccc(/C=N/NC(=O)C(O)(c2ccccc2)c2ccccc2)o1	1	-16%	2.8µM*	7.9µM*	u	0%
FC(F)(F)c1ccccc1CN1CCC(Cc2ccccc2)CC1	-1	-2%	-18%	22µM*	-1%	-3%
O=C(CSC1=NC(=O)C(Cc2ccccc2)C(=O)N1)Nc1ncc(Br)cc1Br (stereo unspecified)	0	-20%	u	-4%[59 µM]	12%	1%
O=C(CSc1nc2ccccc2[nH]1)NCc1ccc2c(c1)OCO2	1	-12%	17%	25µM*	-16%	-5%
COc1ccc(NS(=O)(=O)c2ccc(NC(=O)c3ccccc3)cc2)nn1	-1	15µM*	15%	-21%	u	-1%
CCOC(=O)c1c(C)nc(C)c(C(=O)OCC)c1-c1ccccc1	0	-6%	45µM*	-13%[59 µM]	-5%	-3%
COc1ccc(C2=CSC(/N=C/c3ccc(F)cc3)=NN2)cc1	5	-27%	28µM*	25µM*	-83%	2%
CC(C)(CC(=O)OCC(=O)Nc1ccc(F)c(Cl)c1)CC1=NS(=O)(=O)c2ccccc2N1	x	x	x	7%[59 µM]	17%	x
O=C(Oc1ccc(C(=S)N2CCOCC2)cc1)c1ccc([N+](=O)[O-])cc1	0	-4%	-6%	-13%[0.501 µM]	-6%	1%
Nc1ccc(O)c2c1C(=O)c1ccccc1C2=O	-7	u	u	7.1µM*	u	-26%
COc1cccc(-n2c(=O)c3sccc3n(Cc3cc(=O)n4cc(Cl)ccc4n3)c2=O)c1	x	x	x	9%[59 µM]	10%	x
CCCCC(CC(O)COCC(C)C)C(=O)NNC(=S)Nc1ccccc1 (stereo unspecified)	1	-10%	7%	8.9µM*	3%	-2%
Cc1cccc2sc(N(CCCN(C)C)C(=O)c3ccc(S(=O)(=O)N4CCc5ccccc5C4)cc3)nc12	0	-8%	3%	x	-22%	-5%
COc1cccc(C(=O)N(Cc2cccc(F)c2)C2CCS(=O)(=O)C2)c1 (stereo unspecified)	x	x	x	-6%[59 µM]	12%	x
COc1cc(/C=C/C(=O)c2ccccc2O)cc(OC)c1OC	-2	u	-13%	45µM*	32µM*	-4%
O=CN/N=C/c1c(O)ccc2ccccc12	1	-12%	12%	19%[59 µM]	20%	-2%
O=C(/C=C/c1ccco1)Nc1nc(-c2ccccc2)cs1	-3	-8%	-21%	u	-11%	1%
NC(=O)C1CCN(c2csc3ccc(F)cc3c2=O)CC1	x	x	x	0%[59 µM]	16%	x
Cc1ccc(NC(=O)Nc2nnc(N(CC(C)C)CC(C)C)s2)cc1Cl	x	x	x	-33%[59 µM]	11%	x
CCCCC(=O)Nc1cc(Cl)ccc1C(=O)O	-1	4%	10%	25µM*	-24%	-5%
O=C1OCCN1c1c(-c2ccccc2)c(-c2cccs2)nc2c(-c3ccccc3)cccc12	-5	-8%	-6%	40µM*	-17%	-25%
Cc1ccc(N2C(=O)C(Cl)=C(N3CCN(C)CC3)C2=O)c(C)c1	0	-29%	9%	u	u	0%
SMILES	CCT modulator	PLK1 PBD inh	Sfp PPTase inh	G9a block	VDR inh	MmCpn inh
COc1ccc(NC(=O)CN2CCCN(Cc3ccc(Cl)cc3)S2(=O)=O)cc1Cl	x	x	x	6%[59 µM]	3%	x
Cc1ccc(NC2SC(=O)N(Cc3cccc(C(=O)O)c3)C2=O)cc1 (stereo unspecified)	1	21µM*	-18%	u	4%	-1%
COc1cc(CNc2ccc3c(c2)OCCO3)ccc1OCC(N)=O	1	4%	11%	1%	-5%	-4%
N#CCCN(C(=S)NC(=O)c1cccs1)c1ccccc1F	3	19µM*	x	4µM*	u	-1%
CCOC(=O)N/N=C1/C[C@@H](O)[C@@H](O)[C@@H]2[C@@H]3C(=O)N(C4CCCCC4)C(=O)[C@H]3CC[C@@H]12	x	x	2%	x	x	x
Cc1ccc(C)c(C(=O)CSc2n[nH]c(C(C)C)n2)c1	0	u	-7%	u	4%	-1%
COc1ccc(-c2cn3c(n2)sc2cc(C(=O)Nc4ccc(C)c(C)c4)ccc23)cc1	x	x	x	-2%[59 µM]	25%	x
CCc1nn(CC(=O)NCc2ccc(OC)cc2OC)c(=O)c2cc3c(OC)cccc3n12	x	x	x	12%[59 µM]	4%	x
CCOc1ccc(-c2cc(NC(=O)c3c(F)cccc3F)c(C(=O)O)s2)cc1	-4	34µM*	-6%	31%	u	-4%
FC(F)(F)c1cc(CN2CCC3(CCNCC3)CC2)cc(C(F)(F)F)c1	x	x	16%	2%[12.7 µM]	-7%	x
CCn1c(COc2ccc(=O)n(-c3ccccc3)n2)n[nH]c1=S	1	-12%	-1%	25µM*	-11%	1%
CCc1ccc(NS(=O)(=O)c2cc3c4c(c2)CCN4C(=O)CC3)cc1	-61*	-5%	x	12%	-9%	1%
Cc1ccc2c(c1)c(/C=C/c1cc[n+](C)cc1)c(C)n2C	-2	64%	-17%	45µM*	-21%	-4%
CC(=O)c1c(C)c(C)c2n1CCn1c(C)ccc1-2	-8	-16%	-19%	6.3µM*	-17%	-6%
COC(=O)CC1C(=O)NCCN1C(=O)CSc1nnc(Nc2ccc(C)cc2)s1 (stereo unspecified)	-1	-10%	14%	40µM*	-1%	0%
COc1ccc(N2CCCC2)c(NC(=O)COc2ccccc2Cl)c1	-6	2%	-15%	35µM*	-14%	2%
C=C(c1cccc2ccccc12)P(=O)(O)O	-1	-4%	1%	16µM*	13%	0%
Cc1ccc(OCC(=O)c2ccc(Cl)s2)c([N+](=O)[O-])n1	-2	u	20µM*	50µM*	u	1%
CC1CCC2(CC1)Nc1ccccc1C(=O)N2c1ccccc1 (stereo unspecified)	-1	-8%	10%	71µM*	-13%	0%
O=C(O)c1ccc2c(=O)n(-c3ccccc3)c(=S)[nH]c2c1	0	5%	-18%	u	9%	1%
C[C@@H]1C(=O)OC2C[C@@]34[C@H]5C[C@@H](C(C)(C)C)[C@@]36C(O)C(=O)O[C@H]6O[C@@]4(C(=O)O5)[C@]21O (stereo partly specified)	x	x	23%	29%[59 µM]	9%	x
